Compound activity as filed in PubChem BioAssay.
An excerpt weighted towards active compounds, which were near 7% of everything screened.
BAZ2B inh = qHTS Assay for Inhibitors of BAZ2B; AlphaScreen BAZ2B-H3K14Ac peptide displacement; Bromodomain adjacent to zinc finger domain protein 2B (Homo sapiens), Q9UIF8; Potency, µM (highest dose often 114 µM), for the others: at the top dose activity change, negative = inhibition, most hits filed as inhibitors; actives 4.4% (n = 360,000); also: potency is read from the fitted curve at half-maximal effect; % is scaled to controls: 0 for no effect and ±100 for the full control effect; nearly all actives have a fitted effect of over 60% in size
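AlphaScreen displacement of biotin-H3(5-23)K14Ac peptide (50 nM final) from BAZ2B (50 nM final) in PBS pH 7.4, 0.01% Tween-20; complex preformed 30 min RT, then compounds (top 110 uM) 30 min RT, beads 20 min dark.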
JMJD2A Tudor inh = qHTS Assay for Inhibitors of JMJD2A-Tudor Domain; Lysine-specific demethylase 4A (Homo sapiens), O75164; AlphaScreen JMJD2A-Tudor / H3K4me3 peptide binding; Potency, µM (titrated, usually from 114 µM), for the others: top-dose activity change, negative = inhibition, most hits filed as inhibitors; actives 4.4% (n = 390,000); AID 504339, 2011; also: potency is read from the fitted curve at half-maximal effect; % is scaled to controls: 0 for no effect and ±100 for the full control effect; nearly all actives have a fitted effect of over 50% in size
PLK1 PBD inh = qHTS for Inhibitors of PLK1-PDB (polo-like kinase 1 - polo-box domain): Primary Screen | Plk1 PBD binding of FITC phosphopeptide, fluorescence polarization | Potency, µM, inactives show max response, negative = inhibition, actives largely listed as inhibitors | actives 2.8% (n = 360,000) | AID 720504, 2013; also: potency is read from the fitted curve at half-maximal effect; series mostly up to about 57 µM; % is scaled to controls: 0 for no effect and ±100 for the full control effect; nearly all actives have a fitted effect of over 65% in size
GCN5L2 inh = qHTS Assay for Inhibitors of GCN5L2. GCN5L2 HAT assay, ThioGlo1 CoA-SH fluorescence. Potency, µM (highest dose often 58.9 µM), for the others: at the highest dose activity change, negative = inhibition, actives largely listed as inhibitors. actives 0.21% (n = 390,000). AID 504327, 2011; also: potency is read from the fitted curve at half-maximal effect; % is scaled to controls: 0 for no effect and ±100 for the full control effect
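GCN5L2 (20 nM) in 50mM HEPES pH 7.5, 0.1mM EDTA, 0.01% Tween-20 preincubated 15 min with compounds at room temperature. Reaction started with H3(1-25) 75uM, acetyl-CoA 70uM, ThioGlo1 50uM; CoA-thiol fluorescence (Ex340/Em540) read at 0 and 20 min.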
PI5P4K alpha inh = qHTS for Inhibitors of phosphatidylinositol 5-phosphate 4-kinase (PI5P4K) | actives 1.2% (n = 330,000) | PI5P4Kalpha enzyme, ADP-Glo luminescence, 60 min; active compounds read low | max response, %; active = max response of -50% or lower; inconclusive = between -30% and -50%; inactive = -30% or higher; also: value at the top dose of about 77 µM; % is scaled to controls: 0 for no effect and ±100 for the full control effect
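Reactions run in 0.038 M HEPES pH 7.4, 0.28 mM EGTA, 0.1% CHAPS and 5% DMSO, with PI5P4Kalpha, substrate, compound and 5 microM ATP final, one hour at room temperature. Readout is ADP-Glo luminescence.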
HP1b binding inh = HTS for Inhibitors of HP1-beta Chromodomain Interactions with Methylated Histone Tails; Chromobox protein homolog 1 (Homo sapiens), P83916; AlphaScreen HP1-beta / biotin-H3K9me3 peptide binding; Potency, µM (highest dose often 114 µM), for the others: at the top dose activity change, negative = inhibition, hits mostly inhibitors; actives 0.56% (n = 390,000); also: potency is read from the fitted curve at half-maximal effect; nearly all actives have a fitted effect of over 70% in size
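Compound inhibition of the preformed complex between 50 nM HP1-beta and 50 nM biotinylated H3K9me3 peptide was read by AlphaScreen. Buffer was PBS pH 7.4 with 0.01% Tween-20. Incubations ran 30 min at room temperature, with 10 ug/mL donor/acceptor beads.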
* = called active by the depositor; ? = inconclusive; . = no result given; [ ] = another dose, or the depositor's remark. Unless noted, calls follow the shape of the dose curve; as a rule, active = well fitted curve in the direction sought with a large enough effect; inconclusive = small, poorly fitted or top-dose-only effect, or another doubt; inactive = no such curve, though single readings can be large; an effect the other way counts as inactive or inconclusive.

SMILES | BAZ2B inh | JMJD2A Tudor inh | PLK1 PBD inh | GCN5L2 inh | PI5P4K alpha inh | HP1b binding inh
CC(C)c1cc[n+](-c2nc([O-])sc2C=O)cc1 | 79µM* | 35µM* | ? | -23% | -16 | 20%
COc1ccc(N2C(=O)c3ccccc3NC2c2ccc(OC)c(COc3ccc(NC(C)=O)cc3)c2)cc1 (configuration not stated) | . | -5%[57.1 µM] | . | . | . | -6%[57 µM]
O=C(CN1CCOCC1)N/N=C/c1ccco1 | 2% | -8% | -11% | -2% | 1 | 44%
Cc1ccc2c(c1)c1c3n2CCN(C(=O)Cn2c(-c4ccccc4)noc2=O)C3CCC1 (configuration not stated) | 7% | -35% | -3% | -7% | . | -4%
COc1ccc(OCC(=O)N2CCC(Cc3ccccc3)CC2)cc1 | -1% | 8% | -6% | -4% | -1 | 36%
Cc1cccc(Nc2nc(NCc3ccco3)nc(N)c2[N+](=O)[O-])c1 | -12% | -10% | 0% | -6% | 7 | 22%
O=C(CSc1nnc(CNC(=O)c2ccccc2)o1)Nc1nccs1 | 79µM* | ? | -6% | -1% | 9 | 49%
COc1ncnc2c1ncn2CCCNCc1ccco1 | . | . | -3% | . | -2 | .
CCN1CCN(Cc2ccc(OCc3ccccc3)c(OC)c2)CC1 | -1% | -27% | -4% | 4% | . | 22%
O=[N+]([O-])c1cc(F)cc(F)c1Nc1ccc(F)cc1 | . | 35µM* | -12% | . | -4 | ?
COc1cc(N2N=C(c3ccccc3)CC2c2ccccc2)c(C=O)cc1C=O (configuration not stated) | 36% | 32% | -11% | 2% | 2 | 89%
CCOC(=O)Nc1cccnc1Sc1ccc(Cl)cc1 | . | 1% | -26% | . | 3 | 2%
S=C(NC1CCCCC1)c1ccc2c(c1)OCO2 | -12% | -31% | 19µM* | -5% | . | -30%
CCNC(=S)NNC(=O)CSc1nc2ccccc2n1C | -11% | 89µM* | -15% | 0% | -9 | 27%
O=C(N/N=C/c1ccco1)C1CC1 | -2% | -3% | -8% | 1% | 3 | 39%
Cn1c(CNc2cccc(C(F)(F)F)c2)n[nH]c1=S | -7% | ? | 27µM* | 1% | -2 | ?
COc1cc(OC)cc(C(=O)N2CCN(Cc3ccccc3C(F)(F)F)CC2)c1 | 35µM* | 1.6µM* | 2% | 0% | . | ?
CSc1nc(NCCN(C)C)c2sc3nc(-c4ccco4)c4c(c3c2n1)CCC4 | . | 89µM* | -12% | . | -10 | ?
C[C@H](CO)N1C[C@H](C)[C@@H](CN(C)S(C)(=O)=O)Oc2ccc(NS(=O)(=O)c3cn(C)cn3)cc2C1=O | . | -15% | -10% | 0% | 9 | 44%
O=C(O)c1cccc(NC(=O)c2cn(-c3ccccc3)nc2-c2ccncc2)c1 | ? | -31% | 24µM* | -7% | ? | ?
c1ccc(OCCCn2ccnc2)cc1 | 1% | -15% | 8% | -10% | -3 | 15%
COC(=O)C[C@H]1C[C@H]2c3cc(NC(=O)Nc4ccc(C(F)(F)F)cc4)ccc3O[C@H]2[C@@H](CO)O1 | . | . | 3% | . | -1 | .
CCc1ccc(C(=O)NNC(=O)OC)cc1 | -2% | ? | 9.5µM* | 0% | -22 | ?
Cn1cnnc1SCC(=O)N1N=C2/C(=C/c3ccco3)CCCC2C1c1ccco1 (configuration not stated) | 56µM* | -24% | -9% | -10% | -8 | 8%
CCCCCCCCCCC/C=C\C(C)(C)/C=C\CCCC(=O)O | . | . | . | 7.9µM* | . | .
SMILES | BAZ2B inh | JMJD2A Tudor inh | PLK1 PBD inh | GCN5L2 inh | PI5P4K alpha inh | HP1b binding inh
COc1cc2c(cc1OC)-c1c(OC)c(OC)cc3ccnc(c13)C2=O | 14µM* | -25% | 0% | 0% | 2 | 42%
CCCOCC1CC(CCc2nc(=S)[nH][nH]2)C(=O)O1 (configuration not stated) | -2% | 5µM* | -2% | 3% | -8 | ?
CC(=O)c1ccc(N2C(=NC(=O)COc3ccccc3)SC3CS(=O)(=O)CC32)cc1 (configuration not stated) | -23% | 1% | 3% | -22% | 4 | 23%[57 µM]
Cc1c(C(=O)OCCOC(C)C)[nH]c2c1C(=O)CC(c1ccco1)C2 (configuration not stated) | 50µM* | ? | -22% | -8% | ? | -16%
COC(=O)c1cccc(NC2=NS(=O)(=O)c3ccccc32)c1 | 7% | 5% | . | -2% | . | 38%
COc1ccc(CNC(=O)Cc2c(C)c3cc4c(C)coc4c(C)c3oc2=O)cc1OC | -30% | -6% | . | -1% | . | 29%
O=C1NC(=Nc2ccccc2Cl)S/C1=C\c1cccc([N+](=O)[O-])c1 | 50µM* | ? | 27µM* | -20% | -27 | 32%
Cc1ccc2c(c1)C(=O)C(=O)N2Cc1ccc(C(F)(F)F)cc1 | . | -31% | ? | -2% | -27 | 1%
Cc1cc(NC(=O)CSc2nc3cc(Cl)ccc3o2)no1 | -15% | -11% | 3% | -1% | -1 | -13%
COc1ccc(N2CCN(CCCNC(=O)c3ccc4nc(CCc5ccccc5)oc4c3)CC2)cc1 | 32µM* | 22µM* | . | 9% | . | -16%[57 µM]
CC[C@H](C)[C@@H](N)C(=O)NC[C@H]1O[C@@H](n2cnc3c(=O)[nH]c(N)nc32)[C@H](O)[C@@H]1O | . | . | -3% | . | 2 | .
CC(=O)Nc1cccc(OCCCNC(=O)c2cccc3ccccc23)c1 | -5% | 1% | -2% | -12% | -1 | 31%
Cc1ccsc1C1C(C(=O)O)c2ccccc2C(=O)N1C (configuration not stated) | -1% | -12% | -11% | 1% | 1 | 31%
CCOC(=O)C1=CNS(=O)(=O)NC1c1ccc(C#N)cc1 (configuration not stated) | . | -10% | -21% | 0% | 6 | 28%
Cc1cccc(/C=N/n2c(C3CCCCC3)n[nH]c2=S)c1 | ? | 56µM* | 27µM* | -3% | 3 | -16%
CC1=NOC(=O)/C1=C\c1ccc2c(c1)OCO2 | ? | -2% | 2.4µM* | -16% | -5 | 25%
Cc1ccc2nc(-c3cccc(-c4nc5ccc(C)cc5o4)n3)oc2c1 | . | 18µM* | . | . | . | ?
COC(=O)c1cc2oc(C)cc2n1Cc1cccc(Cl)c1 | -39% | 17% | . | -5% | . | 18%
